MITF TRPM1 HTS – activators of MITF-driven TRPM1 promoter reporter, primary screen, cell-based, SK-MEL-5, luciferase, single point. SK-MEL-5 TRPM1-promoter luciferase, 24 h; % of positive control, neutral wells = 0. activation, % at 12.5 µM. 0.75% of 300,000 active. AID 588334, 2011;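 active = mean activation of at least 80% with every replicate also reaching 80%; inconclusive = mean reaches 80% but some replicate falls short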;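 note: 0% = neutral control wells and 100% = parthenolide positive control wells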
esBAF inh – Bmi1 luciferase reporter increase in mESCs, primary screen, esBAF inhibitor project, mouse ES cells, Bmi1 luciferase knock-in, single point; 2% of 350,000 active; 24 h; 100% = twice the neutral-well signal; reporter increase, % at 12.5 µM; in the data active = activation above about 40%; inconclusive = no clear call, values can overlap the other calls;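 note: 0% = median of the plate's neutral control wells and 100% = double that signal; a rise in the Bmi1 reporter signal indicates esBAF inhibition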
C2C12 statin – suppressors of statin myotoxicity in C2C12 myotubes, primary screen, cell-based, single point, plate reader | C2C12 myotubes + simvastatin, ATP luminescence, 48 h; scaled: DMSO 0, geranylgeraniol control 100 | rescue of ATP level, % at 7.49 µM | 0.78% of 330,000 active | AID 602340, 2012;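 active = mean ATP rescue above about 67%, or every replicate alone reaching that limit, limit read from the data, passing the limit was not always enough; inconclusive = no clear call, values can overlap the other calls; inactive = mean under the limit and some replicate under it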;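 note: myotubes were challenged with 10 µM simvastatin during compound exposure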
Rtt109 Vps75 – inhibitors of C. albicans Rtt109/Vps75 HAT, primary screen, biochemical, ThioGlo CoA-SH fluorescence, plate reader. purified Rtt109/Vps75, 4 h. Histone acetyltransferase RTT109 (Candida albicans (strain SC5314 / ATCC MYA-2876)), …. inhibition, % at 34.9 µM. 0.16% of 330,000 active;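 active = inhibition of at least 50% in every replicate; inconclusive = best replicate reaches 50% inhibition but some replicates fall short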
Target sequence (Q5AAJ8 whole entry, looked up): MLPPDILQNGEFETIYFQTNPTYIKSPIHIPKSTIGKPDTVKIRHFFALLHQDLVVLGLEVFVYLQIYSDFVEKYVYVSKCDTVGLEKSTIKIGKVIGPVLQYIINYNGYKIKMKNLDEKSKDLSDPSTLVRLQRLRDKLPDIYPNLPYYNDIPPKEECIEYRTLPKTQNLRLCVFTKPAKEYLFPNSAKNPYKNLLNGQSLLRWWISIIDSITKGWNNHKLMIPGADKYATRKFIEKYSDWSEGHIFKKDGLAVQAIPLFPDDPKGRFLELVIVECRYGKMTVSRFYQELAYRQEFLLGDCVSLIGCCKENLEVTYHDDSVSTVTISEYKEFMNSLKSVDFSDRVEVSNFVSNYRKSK
Wnt bcat act – Wnt/beta-catenin pathway activators, primary screen, cell-based, plate reader, single point; Wnt/beta-catenin reporter cell assay, activator; activation, % at 9.35 µM; 1.2% of 300,000 active; AID 743398, 2014; in the data active = activation above about 30%, passing the limit was not always enough; inconclusive = no clear call, values can overlap the other calls;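 note: 0% = neutral control wells and 100% = positive control wells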
* marks the source's active call; other numbers are inactive results; ? = inconclusive; · = no result given. Compounds with a hit are over-represented: about 3.1% of the library has one in this group of screens.

SMILES	MITF TRPM1 HTS	esBAF inh	C2C12 statin	Rtt109 Vps75	Wnt bcat act
Cc1cccc(NC(=O)CCCCCN2C(=O)c3ccccc3C2=O)n1	2	3	92*	19	·
C/C=C/c1cnc2c(c1)C(=O)N([C@H](C)CO)C[C@@H](C)[C@H](CN(C)Cc1ccccc1F)O2	·	-9	-13	·	·
Cc1cc(C)nc(CCNC(=O)C2CCC(=O)N(Cc3ccccc3F)C2)n1 (stereo not given)	9	8	6	-4	1
CCC(=O)Nc1ccc2c(c1)C(=O)N(C)C[C@@H](OC)[C@H](C)CN(CC1CCOCC1)[C@@H](C)CO2	·	8	-2	·	·
O=C(Nc1ccccc1)OCCc1ccccn1	51	80*	11	5	13
CC(C)(C)c1ccc(C(=O)NCCOc2ccccc2)cc1	·	-43	19	2	4
Cc1ccc(S(=O)(=O)NCC[C@H]2CC[C@H](NC(=O)NC(C)C)[C@@H](CO)O2)cc1	·	0	-5	·	·
CCOC(=O)Cn1c(Br)nc2c1c(=O)[nH]c(=O)n2C	7	8	-3	0	-3
COc1ccccc1-[n+]1c(C)cc(/C=C2\Sc3ccccc3N2C)cc1C	-94	-84	-155	?	-16
Cn1c(=O)c2c(nc(SCCN3CCOCC3)n2Cc2ccc(F)cc2)n(C)c1=O	52	56*	4	0	·
Cc1noc(C)c1S(=O)(=O)Nc1ccc2c(c1)C(=O)N([C@H](C)CO)C[C@@H](C)[C@H](CN(C)C(=O)Nc1ccc(F)cc1)OCCCC[C@H](C)O2	·	5	·	·	·
CC(=O)Nc1nc2ccc(-c3nc4ccccc4o3)cc2s1	18	·	·	0	79*
Cc1ccc(S(=O)(=O)NN=Cc2cc(Cl)ccc2O)cc1	14	19	24	-1	7
CCOC(=O)N1CCN(C(=O)c2oc3ccc(S(=O)(=O)N4CCOCC4)cc3c2C)CC1	-1	0	95*	-3	-6
C[C@]12CC[C@@H]3c4ccc(O)cc4CC[C@H]3[C@@H]1CC[C@@H]2O	-2	13	2	9	9
COc1cc(C(C)=O)ccc1OCc1cc(C(=O)N(C)CCC2CCCCO2)no1 (stereo not given)	?	51*	3	13	?
C[C@@H]1CN([C@@H](C)CO)S(=O)(=O)c2ccc(-c3cncnc3)cc2O[C@@H]1CN(C)C(=O)c1ccc2c(c1)OCO2	·	-9	7	·	·
CCOc1ccc2nc(SCc3ccccc3C#N)sc2c1	?	61*	9	11	·
O=C(NCC(c1cccnc1)N1CCN(c2ccc(F)cc2)CC1)c1ccc2c(c1)OCO2 (stereo not given)	0	-1	121*	8	·
O=C(CCCCC(=O)Nc1ccc(F)cc1F)Nc1ccc(F)cc1F	·	·	·	-1	33*
Nc1nonc1-n1nnc(C(=O)N/N=C/c2ccc(OCc3ccccc3F)cc2)c1CN1CCCCC1	84*	9	-12	-5	5
Cc1ccc(S(=O)(=O)N/N=C2/CC(c3ccccc3)Oc3ccccc32)cc1[N+](=O)[O-] (stereo not given)	·	41*	-2	1	·
Cc1cccc2c3nc4ccccc4nc3n(C)c12	25	41*	9	6	9
COc1ccc(OCc2cc(C(=O)NC(C)c3nc(C)cs3)no2)c(Cl)c1 (stereo not given)	·	61*	5	·	1
O=C(Nc1cccc(/C=C/c2nc3ccccc3c(=O)[nH]2)c1)c1ccccc1Cl	65	80*	-99	-10	17
SMILES	MITF TRPM1 HTS	esBAF inh	C2C12 statin	Rtt109 Vps75	Wnt bcat act
CC(=O)c1sc(NC(=O)C2COc3ccccc3O2)nc1C (stereo not given)	·	-51	14	9	36*
O=C(Nc1ccc2c(c1)OCCO2)c1cncc(Br)c1	·	4	7	-1	41*
Cc1ccsc1C(=O)OCC(=O)N1CCc2ccccc2C1	92*	57*	21	-4	11
C[C@H]1CN([C@@H](C)CO)S(=O)(=O)c2ccc(C#Cc3ccc(F)cc3)cc2O[C@@H]1CN(C)C(=O)c1ccccn1	·	11	14	·	·
COc1ccc(NC(=O)Nc2cccc3c2O[C@@H](CN(C)Cc2ccccc2)[C@H](C)CN([C@H](C)CO)C3=O)cc1	·	4	17	·	·
COc1ccc(/C(C#N)=C/c2cccnc2)cc1	59	42*	-1	-1	7
O=C(c1cc2ccccc2oc1=O)N(Cc1ccc(F)cc1)C1CCS(=O)(=O)C1 (stereo not given)	·	?	12	-11	-6
CSC1=N/C(=C\c2ccc(C)cc2)C(=O)S1	-10	-11	2	1	·
C/C(=N\NC(=O)c1cc2c(s1)CCC(C)C2)c1ccncc1 (stereo not given)	33	9	-17	·	20
C[C@H](CO)N1C[C@H](C)[C@H](CN(C)Cc2ccccc2)Oc2ccc(NC(=O)CCCCCC(=O)Nc3ccccc3N)cc2CC1=O	·	-4	80*	·	·
COc1ccc(S(=O)(=O)Nc2ccc3c(c2)CC(=O)N([C@@H](C)CO)C[C@@H](C)[C@H](CN(C)Cc2ccc(C(F)(F)F)cc2)O3)cc1	·	4	76*	·	·
Cc1ccc(Nc2nc(N)nc(-c3oc4ccccc4c3C)n2)cc1	14	·	·	-5	·
CCCNC(=O)C[C@@H]1C[C@@H]2c3cc(NC(=O)Cc4ccncc4)ccc3O[C@@H]2[C@H](CO)O1	·	-1	2	·	·
Cc1cccc(NC(=O)CCN2C(=O)c3ccccc3C2=O)c1	·	-4	4	59*	0
Cc1cc(C(=O)N2CCc3ccccc3C2)c(C)o1	29	52*	1	-16	-2
Cc1ccn2cc(-c3cccc(S(=O)(=O)N4CCCC4)c3)nc2c1	7	47*	-42	1	2
O=[N+]([O-])c1ccc(/C=N/N=C/c2ccc([N+](=O)[O-])o2)o1	-86	·	·	3	-9
COC(=O)CCC(=O)N1CCOCCOCCN(C(=O)CCC(=O)OC)CCOCCOCC1	-4	-6	·	2	-3
CCOc1cccc(-c2nc3cc(C)ccc3o2)c1	39	50*	-2	3	·
COc1cc(C)ccc1OCCCOc1c(Cl)cccc1Cl	35	·	·	-6	1
C[C@H]1CN([C@@H](C)CO)C(=O)c2cccc(NC(=O)c3cnccn3)c2O[C@@H]1CN(C)S(=O)(=O)c1ccc(Cl)cc1	·	2	·	·	·
N/C(=N\OC(=O)c1cccc2ccccc12)c1cccnc1	35	44*	7	23	45*
C[C@H](CO)N1C[C@H](C)[C@@H](CN(C)C(=O)CCC(F)(F)F)OCCCC[C@H](C)Oc2ccc(NC(=O)CCCN(C)C)cc2C1=O	·	-1	·	·	·
COc1ccc(-c2nc(NC(=O)c3ccco3)sc2C)cc1	·	65*	11	·	16
